The record followed here is PubChem BioAssay (NCATS).

A number with no mark means an inactive call. Activity calls are given as the source filed them. Cut-off read from the data, not from the text of the source: active = potency below about 10 µM; inactive = the rest.
Potency is the fitted concentration of half-maximal effect.

Sequence of Lysosomal acid glucosylceramidase (Homo sapiens) (P04062 whole entry, looked up): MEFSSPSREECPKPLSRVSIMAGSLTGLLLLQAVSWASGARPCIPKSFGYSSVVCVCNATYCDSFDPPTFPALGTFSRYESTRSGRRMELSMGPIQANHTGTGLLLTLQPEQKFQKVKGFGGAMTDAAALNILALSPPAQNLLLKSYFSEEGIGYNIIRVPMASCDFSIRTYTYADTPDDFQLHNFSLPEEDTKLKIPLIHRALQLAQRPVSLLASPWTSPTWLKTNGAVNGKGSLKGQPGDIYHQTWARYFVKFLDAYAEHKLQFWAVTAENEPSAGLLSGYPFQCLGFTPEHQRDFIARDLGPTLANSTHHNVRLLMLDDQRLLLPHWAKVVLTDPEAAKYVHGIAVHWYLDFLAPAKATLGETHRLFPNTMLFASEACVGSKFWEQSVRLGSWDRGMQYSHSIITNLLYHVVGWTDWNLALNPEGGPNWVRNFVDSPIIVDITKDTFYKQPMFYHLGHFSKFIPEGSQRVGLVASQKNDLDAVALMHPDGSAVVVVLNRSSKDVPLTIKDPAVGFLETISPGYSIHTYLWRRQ

The target in this assay is Lysosomal acid glucosylceramidase (Homo sapiens) (UniProt P04062). Nature of the assay: Glucocerebrosidase-p2 (AID 348). Conditions: purified GBA, blue fluorogenic substrate, 40 min. The text has this:
Beta-glucocerebrosidase catalyzes the hydrolysis of beta-glucocerebroside to glucose and ceramide. The inherited deficiency of beta-glucocerebrosidase results in Gaucher disease, which is characterized by a wide variety of symptoms including hepatosplenomegaly, anemia, thrombocytopenia, bony lesions and bone marrow infiltration with characteristic storage cells, known as Gaucher cells. There are also forms of the disorder affecting the central nervous system. Patients with the same genotypes can manifest with diverse clinical presentations and it is believed that improper folding and trafficking of beta-glucocerbrosidase may contribute to the phenotypes observed.
Low molecular weight molecules, acting as chaperones, may potentially restore trafficking of misfolded beta-glucocerebrosidase from the endoplasmic reticulum to the lysosomes, thereby enhancing functional lysosomal beta-glucocerebrosidase activity.
Using normal beta-glucocerebrosidase, an assay was developed to screen for small molecule inhibitors that could potentially act as molecular chaperones on the mutant forms [developed with NIH investigator Dr. Ellen Sidransky#s laboratory]. Two pro-fluorescent substrates were chosen for two screens against a small molecule library. One beta-glucocerebrosidase assay used Resorufin beta-D-Glucopyranoside (Marker Gene Technology Inc.), generating a red fluorescent product. The second assay used […] fluorescent product. The Km for the Resorufin beta-D-Glucopyranoside and Fluorescein di-beta-D-Glucopyranoside were determined to be 71.2 uM and 855 uM, respectively. The IC50 values of Conduritol B Epoxide, a known glucocerebrosidase inhibitor, were determined to be 87.5 uM and 117 uM, respectively. The use of two difference pro-fluorescent substrates in the screens helped to eliminate false positives. All compounds were screened in a titration series resulting in AC50s (e.g., IC50s or EC50s). Data normalization and AC50 calculations were accomplished using GeneData software.
NCGC Assay Protocol Summary
Both enzyme and substrate were diluted in buffer composed of 50mM citric acid/KH2PO4, 10mM sodium taurocholate and 0.01% tween-20 at pH 5.9. The final concentration of the enzyme was 0.2 nM in both assays. The compound library was titrated in 7 to 15 concentrations for the primary screens with a final concentration ranging from 0.6 nM to 50 uM. This particular assay protocol is for the "blue" substrate, and it was performed in 1536-well plate format as follows:
Blue fluorescence substrate assay:
1 uL substrate (final concentration of 80 uM)
Incubate at room temperature (RT) for 40 minutes
3 uL stop solution (1 M NaOH and 1 M glycine in water)
Read the plate in Viewlux plate reader (Ex=365(10) and Em=440(10)).
As to `COc1ccc(-c2nc3cnc(N4CCNCC4)nc3n(Cc3ccc(F)cc3)c2=O)cc1`, the Potency was over 11.4 µM.

As to `COc1ccccc1-c1cncnc1Nc1ccc(F)cc1`, the Potency is over 11.4 µM.

As to `CNc1ccnc(-c2ccccc2OC)n1`, the Potency is over 11.4 µM.

Take `Cc1nc2cnc(N3CCOCC3)nc2n(C2CC2)c1=O`: the Potency is over 11.4 µM.

In the case of `Cc1nc2cnc(OCc3ccccc3)nc2n(C)c1=O`, the Potency is over 11.4 µM.

`COc1ccc(Oc2ncc3nc(-c4cc(F)cc(F)c4)c(=O)n(CCC#N)c3n2)cc1`: the Potency was over 11.4 µM.

Regarding `CC(C)NC(=O)N1CC[C@@]2(CCCN(S(C)(=O)=O)C2)C1`, the Potency is over 11.4 µM.

On to `CS(=O)(=O)Nc1cccc(-c2ccc3ncnc(Nc4ccccc4)c3c2)c1`, for which the Potency was over 11.4 µM.

As for `CNc1nc(-c2ccccc2Cl)nc2ccccc12`, the Potency is 5.87 µM (active).

In the case of `Cc1cnc(CNc2ncncc2-c2ccccc2C#N)cn1`, the Potency is over 11.4 µM.

Take `COCCn1c(=O)c(-c2ccccc2)nc2cnc(Oc3ccc(OC)cc3)nc21`: the Potency is over 11.4 µM.

Take `CN1CCN(c2nc(-c3ccc4c(c3)OCO4)nc3ccccc23)CC1`: the Potency is over 11.4 µM.

Turning to `O=C(c1csnn1)N1CCC2(CC1)CCN(c1ncccn1)CC2`, the Potency was over 11.4 µM.

Regarding `CN(C)c1ncc2nc(CCc3ccccc3)c(=O)n(C[C@H]3CCCO3)c2n1`, the Potency is over 11.4 µM.

Take `O=C(c1cnccn1)N1CCC2(CCN(Cc3nccs3)CC2)CC1`: the Potency was over 11.4 µM.

Turning to `c1csc(CNc2ncncc2-c2ccc3c(c2)OCO3)c1`, the Potency is over 11.4 µM.

Turning to `O=c1c(-c2ccc(F)cc2)nc2cnc(Oc3ccccc3)nc2n1Cc1cccs1`, the Potency was over 11.4 µM.

For the molecule `FC(F)(F)c1ccccc1-c1nc(NCCN2CCOCC2)c2ccccc2n1`, the Potency is over 11.4 µM.

For `CN(C)C(=O)c1ccc(-c2ccc3ncnc(N4CCC(C(=O)O)CC4)c3c2)cc1`, the Potency was over 11.4 µM.

With `CN(C)Cc1ccccc1-c1nc(N2CCOCC2)c2ccccc2n1`, the Potency is over 11.4 µM.

As to `COCC(=O)N1CCC[C@@]2(CCN(C(=O)Nc3ccc(OC)cc3)C2)C1`, the Potency is over 11.4 µM.

As to `COc1cccc(Nc2ncc3nc(-c4ccccc4)c(=O)n(Cc4cccs4)c3n2)c1`, the Potency was over 11.4 µM.

For the molecule `COc1cccc(Nc2ncc3ncc(=O)n(CCc4ccccc4)c3n2)c1`, the Potency was over 11.4 µM.

In the case of `O=C(c1ccco1)N1CCC2(CC1)CCN(c1cccc(-c3ccccc3)c1)CC2`, the Potency is over 11.4 µM.

For the molecule `Cn1cccc1C(=O)N1CCC[C@@]2(CCN(c3ccccc3)C2)C1`, the Potency is over 11.4 µM.

Consider `CC(=O)N1CCC2(CC1)CN(c1ccccc1)C2`, for which the Potency was over 11.4 µM.

Consider `Cc1noc(C)c1C(=O)N1CCC2(CC1)CN(C(=O)Nc1cccc(F)c1)C2`, for which the Potency was over 11.4 µM.

Regarding `Cn1cc(-c2nc3cncnc3n(-c3ccccc3)c2=O)c2ccccc21`, the Potency is over 11.4 µM.

With `Cc1noc(C)c1-c1cc(N(C)C)ncn1`, the Potency is over 11.4 µM.

In the case of `COc1ncc2nc(-c3ccc(F)cc3)c(=O)n(-c3ccccc3)c2n1`, the Potency is over 11.4 µM.

Turning to `COc1ccccc1CN1CC[C@@]2(CCCN(C(C)=O)C2)C1`, the Potency is over 11.4 µM.

For `COC(=O)N1CCC2(CC1)CCN(c1ccccc1)CC2`, the Potency is over 11.4 µM.

Turning to `O=S(=O)(c1ccccc1)N1CCC2(CC1)CN(c1ncccn1)C2`, the Potency is over 11.4 µM.

For the molecule `CC(C)NC(=O)N1CCC2(CC1)CCN(C(=O)c1csnn1)CC2`, the Potency was over 11.4 µM.

On to `Cn1c(=O)c(-c2cccs2)nc2cncnc21`, for which the Potency is over 11.4 µM.

Turning to `Cc1noc(C)c1-c1cncnc1NCc1ccccc1`, the Potency was over 11.4 µM.

Regarding `O=c1c(-c2cc(F)cc(F)c2)nc2cnc(N3CCOCC3)nc2n1C1CC1`, the Potency was over 11.4 µM.

`O=C(c1ccco1)N1CCC2(CC1)CN(Cc1cc(C(F)(F)F)cc(C(F)(F)F)c1)C2`: the Potency is over 11.4 µM.

Turning to `CC(C)NC(=O)N1CCC2(CC1)CCN(C(=O)c1cc(C(F)(F)F)cc(C(F)(F)F)c1)CC2`, the Potency is over 11.4 µM.

As for `Cn1cc(-c2nc3cncnc3n(Cc3ccc(F)cc3)c2=O)c2ccccc21`, the Potency was over 11.4 µM.
